# Records with an inconclusive call do not appear. A call without a number means that no potency is given here. A number with no mark means an inactive call. The source made the active and inactive calls. Calls follow the shape of the dose curve; as a rule, active = well fitted curve in the direction sought with a large enough effect; inconclusive = small, poorly fitted or top-dose-only effect, or another doubt; inactive = no such curve, though single readings can be large; an effect the other way counts as inactive or inconclusive.
# Assays:
# HaCat [1] = test: Cytotoxic Profiling of Annotated Libraries Using Quantitative High-Throughput Screening (AID 1296008); conditions: Five cell lines viability, CellTiter-Glo ATP luminescence, 48-72 h; max response: active compounds read low; also: nearly all actives have a fitted effect of over 60% in size; also: potency is read from the fitted curve at half-maximal effect
# Method in brief: (§1)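 Cells exposed to compounds for 48 or 72 hr at 37 degrees Celsius. Viability read as ATP-coupled luminescence with CellTiter-Glo after 10 min at room temperature.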
# KB-3-1 = test: as above; conditions: Five cell lines viability, CellTiter-Glo ATP luminescence, 48-72 h; max response: active compounds read low
# Method in brief: as §1
# HEK293T [2] = test: qHTS assay to identify novel small-molecules to repurpose for Merkel cell carcinoma treatment (AID 1296009); conditions: MCC and control cell lines, CellTiter-Glo viability, 72 h; at 44.8 µM (top of the series) unless noted; also: nearly all actives have a fitted effect of over 60% in size
# Method in brief: (§2)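 Dose-response viability screen; 72 hr exposure at 37 degree celsius; CellTiter-Glo added, 10 min room temperature, luminescence read; RLUs scaled between no-cell and DMSO wells.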
# C33A = test: Primary qHTS to identify gynecologic anti-cancer compounds using libraries of approved drugs and bioactive compounds (AID 1345084); conditions: Gynecologic cancer cell panel viability, ATPlite luminescence, 48 h; series mostly up to 57.5 µM; also: nearly all actives have a fitted effect of over 55% in size; also: potency is read from the fitted curve at half-maximal effect
# Method in brief: (§3)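 Cells, 1,000 per well, plated 16 h, then exposed 48 h at 37 C to compounds. Viability by ATPlite luminescence after 15 min at room temperature.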
# CASKI = test: as above; conditions: Gynecologic cancer cell panel viability, ATPlite luminescence, 48 h; series mostly up to 57.5 µM
# Method in brief: as §3
# Es-2 = test: as above; conditions: Gynecologic cancer cell panel viability, ATPlite luminescence, 48 h; series mostly up to 57.5 µM
# Method in brief: as §3
# JEG-3 = test: as above; conditions: Gynecologic cancer cell panel viability, ATPlite luminescence, 48 h; series mostly up to 57.5 µM
# Method in brief: as §3
# OV90 = test: as above; conditions: Gynecologic cancer cell panel viability, ATPlite luminescence, 48 h; series mostly up to 57.5 µM
# Method in brief: as §3
# HACAT [3] = test: qHTS assay to identify novel small-molecules to repurpose for Merkel cell carcinoma treatment (AID 1296009); conditions: MCC and control cell lines, CellTiter-Glo viability, 72 h; series mostly up to 44.8 µM; also: nearly all actives have a fitted effect of over 60% in size
# Method in brief: as §2
# HeLa = test: Primary qHTS to identify gynecologic anti-cancer compounds using libraries of approved drugs and bioactive compounds (AID 1345084); conditions: Gynecologic cancer cell panel viability, ATPlite luminescence, 48 h; series mostly up to 57.5 µM; also: nearly all actives have a fitted effect of over 55% in size; also: potency is read from the fitted curve at half-maximal effect
# Method in brief: as §3
# Hek293T [4] = test: as above; conditions: Gynecologic cancer cell panel viability, ATPlite luminescence, 48 h, control line for the selectivity index; series mostly up to 57.5 µM
# Method in brief: as §3
# CAOV3 = test: as above; conditions: Gynecologic cancer cell panel viability, ATPlite luminescence, 48 h; series mostly up to 57.5 µM
# Method in brief: as §3
Structure (SMILES),max response (HaCat [1]) [%],max response (KB-3-1) [%],outcome (HEK293T [2]),Potency (C33A),Potency (CASKI),Potency (Es-2),Potency (JEG-3),Potency (OV90),outcome (HaCat [1]),Potency (KB-3-1),Potency (HACAT [3]),Potency (HeLa),Potency (Hek293T [4]),Potency (CAOV3),outcome (KB-3-1)
c1ccc(-c2csc(N3CCOCC3)n2)cc1,-7.34,8.26,inactive,inactive,inactive,inactive,inactive,inactive,,,,,,,
COc1ccc2[nH]c3c(-c4cccc5ccccc45)nccc3c2c1,,,,2820 nM (active),1410 nM (active),1580 nM (active),,,inactive,820 nM (active),inactive,891 nM (active),,,
O=C(N/N=C/c1ccc(O)c(O)c1)c1cc2ccccc2cc1O,-0.414,7.95,inactive [at 17.4 µM],inactive,inactive,inactive,inactive,inactive,,,,inactive,inactive,,
O=C(CC(c1ccccc1)c1ccccc1)N1CCN(C(c2ccccc2)c2ccccc2)CC1,-29,,,inactive,inactive,inactive,inactive,inactive,,18400 nM (active),,inactive,inactive,inactive,
COc1ccc(-c2c(-c3cc(C(=O)O)ccn3)ncn2C)cc1,-1.2,4.75,,inactive,inactive,inactive,inactive,inactive,,,,inactive,inactive,inactive,
COCCOc1cnc2ccn([C@H](C)c3nnc4c(F)cc(-c5cnn(C)c5)cn34)c(=O)c2c1,4.9,1.49,,inactive,inactive,inactive,inactive,inactive,,,,inactive,inactive,inactive,
O=C(O)[C@H](Cc1ccc(Nc2nccc3ccncc23)cc1)NC1=C(Br)C(=O)C12CCCCC2,,,,inactive,inactive,inactive,inactive,inactive,inactive,,inactive,inactive,inactive,inactive,inactive
O=C(CO)[C@@H](O)[C@H](O[C@@H]1O[C@H](CO)[C@H](O)[C@H](O)[C@H]1O)[C@H](O)CO,-14,5.5,inactive,inactive,inactive,inactive,inactive,inactive,,,,inactive,inactive,inactive,
C=CC(=O)N1CCN(C(=O)CNc2cc(I)c(Cl)cc2O)CC1,,,,inactive,,inactive,inactive,inactive,inactive,20600 nM (active),inactive,inactive,inactive,,
C=C1C(=O)OC2CC(C)=C(C(C)CCCO)C(O)C12 (stereo not drawn),-11.4,,,inactive,inactive,inactive,inactive,inactive,,,,inactive,inactive,inactive,inactive
C=C1[C@@H]2CC[C@@H]3[C@@](CCC4C(C(=O)O)(C(=O)O)C[C@@H](O[C@@H]5O[C@H](CO)[C@@H](O)[C@H](O)[C@H]5OC(=O)CC(C)C)C[C@]43C)(C2)[C@H]1O (stereo partly drawn),2.26,,,inactive,inactive,inactive,inactive,inactive,,,,inactive,inactive,inactive,inactive
CCC1=CC2CN(C1)Cc1c([nH]c3ccccc13)[C@@](C(=O)OC)(c1cc3c(cc1OC)N(C)[C@H]1[C@@](O)(C(=O)OC)[C@H](OC(C)=O)[C@]4(CC)C=CCN5CC[C@]31[C@@H]54)C2 (stereo partly drawn),,,,,inactive,282 nM (active),,,inactive,35.5 nM (active),inactive,126 nM (active),,inactive,
